# Experimental data reported in PubChem BioAssay (NCI).
# This is part of a sample that, as a whole, favours compounds with a hit. Of some 83,000 tested, about 20% had one in any assay.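 The endpoint reported here, percent growth, reads 100 for growth as untreated, 0 for no net growth and -100 for all cells dead.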 A number with no mark means an inactive call. The source made the active and inactive calls. How the source made its calls: active means growth percent below 10; inactive means the rest.
# Columns and labels:
# Assay in all cases: NCI-60 one-dose screen, 48 h (100 = growth as untreated, 0 = no growth, -100 = all killed)
# Settings in all cases: 10 µM
# [1] = test system: SR leukemia
# [2] = test system: RPMI-8226 leukemia
# [3] = test system: OVCAR-8 ovarian
# [4] = test system: OVCAR-5 ovarian
# [5] = test system: OVCAR-4 ovarian
# [6] = test system: SK-OV-3 ovarian
# [7] = test system: IGROV1 ovarian
# [8] = test system: OVCAR-3 ovarian
# [9] = test system: HS 578T breast
# [10] = test system: NCI/ADR-RES ovarian
SMILES,growth [1],growth [2],growth [3],growth [4],growth [5],growth [6],growth [7],growth [8],growth [9],growth [10]
O=C1/C=C/[C@@H](O)[C@@H]2C[C@@H](O)C[C@H]2/C=C/CCC[C@H](CCc2ccc(NC(=S)Nc3ccc4c(c3)C(=O)OC43c4ccc(O)cc4Oc4cc(O)ccc43)cc2)O1,6.14% (active),12.3%,10.5%,17.9%,23.4%,32.1%,25.7%,-0.249% (active),39.8%,10.9%
COc1ccc(-c2onc(N)c2-c2cc(OC)c3c(c2)OCO3)cc1,9.86% (active),26.7%,39.3%,51.3%,61.9%,38.7%,41.5%,-1.21% (active),33.8%,-10.2% (active)
CC(=O)N[C@H](C(=O)N[C@@H](CCCNC(=N)N)C(=O)N[C@@H](CCCCN)C(=O)N[C@@H](CCCNC(=N)N)C(=O)NC(C(=O)N[C@@H](CC(C)C)C(=O)N[C@@H](CCCNC(=N)N)C(=O)N[C@@]1(C)CCC/C=C\CCC[C@@](C)(C(=O)N[C@@H](CCCNC(=N)N)C(=O)N[C@@H](CCC(=O)O)C(=O)N[C@@H](CC(C)C)C(=O)N[C@H](C(=O)N[C@@H](CCC(=O)O)C(N)=O)C(C)C)NC(=O)[C@H](CCC(N)=O)NC(=O)[C@H](CC(C)C)NC(=O)[C@H](CC(C)C)NC1=O)[C@@H](C)O)C(C)C (stereo not given in full),14%,-11% (active),9.08% (active),25.5%,75.9%,53.3%,60.3%,16.8%,-53.9% (active),17.3%
CC1/C=C/C=C/C=C/C=C/C=C/C=C/C=C/C(O[C@@H]2O[C@H](C)[C@H](O)[C@@H](O)[C@@H]2N)CC(O)C(C(=O)O)C(O)CC(=O)CC(O)CC(O)CC(O)CC(=O)CCCC(=O)CC(=O)OC1C(C)CC(C)C(O)CC(=O)c1ccc(N)cc1 (stereo not given in full),-63.1% (active),-43.7% (active),-97.5% (active),-98.9% (active),-96.1% (active),-100% (active),-83.7% (active),-99.7% (active),-52.8% (active),-99.6% (active)
CN1CCN(c2cc3c(cc2F)c(=O)c(C(=O)O)cn3-c2ccc(F)cc2)CC1,96.4%,101%,96.8%,106%,102%,109%,103%,102%,99.6%,90.1%
C#CCOc1c(OC)cc(C(=O)/C(C)=C/c2cccc(N=[N+]=[N-])c2)cc1OC,28.7%,43.7%,28.6%,42.9%,55.9%,32.1%,33.2%,-0.611% (active),46%,13.6%
COc1ccc2cc(-c3nc4ccccc4s3)c(Cl)nc2c1OC,87.6%,101%,103%,105%,94.6%,93.4%,103%,91.5%,89.9%,99.8%
CCOC(=O)C1=CSC2=NC3=C(CCC/C3=C\c3cc(OC)c(OC)c(OC)c3)C(c3cc(OC)c(OC)c(OC)c3)N12 (stereo not given),31.2%,22.4%,13.5%,75.7%,72.3%,102%,89.7%,57.1%,46.8%,3.63% (active)
COc1ccc(C(c2ccc(OCCN(C)C)cc2)c2cc3ccccc3c3ccccc23)cc1 (stereo not given),-30.6% (active),13.2%,70.2%,79.3%,77.9%,106%,61.7%,62.6%,75.1%,68.1%
CCCN1CN2C(=O)N3CN(CCC)CN4C(=S)N(C1)C2C34 (stereo not given),79.3%,105%,108%,95.2%,103%,86.1%,99.3%,103%,113%,103%
NC1=NC(c2ccccc2)C2=C(N1)/C(=C/c1ccccc1)CCC2 (stereo not given),46%,-7.58% (active),80%,106%,81.3%,74%,100%,81.6%,88.5%,95.8%
O=C(N/N=C/c1ccc(Cl)cc1)c1ccccc1Nc1cccc(C(F)(F)F)c1,45.7%,82%,80.3%,96.9%,74.8%,84.9%,59.3%,60.3%,61.7%,88.8%
O=C(Nc1cccc2c1CCCC2)c1cc2ccccc2cc1O,18%,8.51% (active),55.9%,103%,56.8%,37%,32.1%,28.2%,47.5%,11.7%
CN(C)CCCOc1cccc(NC2=C(Cl)C(=O)C(Nc3cccc(OCCCN(C)C)c3)=C(Cl)C2=O)c1,-9.52% (active),-47.5% (active),-80.1% (active),-47.9% (active),-98.8% (active),98.2%,-67.4% (active),-96% (active),-2.49% (active),74.7%
NS(=O)(=O)Oc1ccc(-c2ccc3sccc3c2)cc1,115%,107%,102%,88.8%,97.3%,108%,101%,106%,44.6%,95.3%
CCN(CC)CCOC(=O)c1cc(OCc2ccccc2)c(OCc2ccccc2)c(OCc2ccccc2)c1,1.2% (active),32.9%,56.3%,83.3%,75.5%,100%,42.6%,64.9%,66.3%,52.5%
COc1ccc(-c2csc(NC(=O)c3ccc(Cc4n[nH]c(=O)c5cccnc45)cc3)n2)cc1,118%,82.6%,93.8%,95%,94.5%,95.1%,75.4%,103%,99.1%,94.1%
COc1ccc(/C(C#N)=C/c2ccccc2OC)cc1,34.7%,52.3%,53.5%,55.5%,89.9%,33.2%,31.9%,25.8%,47.8%,-0.0917% (active)
CS(=O)(=O)c1nccc(-c2c(-c3cccc(OCc4ccccc4)c3)nc3sccn23)n1,37.9%,81.6%,92.7%,89.2%,73.8%,72.8%,58.4%,89.4%,79.1%,90.7%
CCn1c(SCc2ccc(C)cc2)nnc1-c1nn(-c2ccc(Cl)cc2Cl)c(-c2ccc(Cl)cc2)c1C,6.14% (active),-3.78% (active),12.9%,26.8%,16.9%,-7.12% (active),30.8%,15.8%,38.4%,52.1%
CCOC(=O)c1cc(C(=O)c2ccc(F)cc2F)n2ccccc12,73%,77.6%,88%,99.7%,97.8%,88.7%,82.3%,103%,93.2%,88.5%
Oc1ccc(/C=N/N=C2c3ccccc3-c3ccccc32)c(O)c1,54%,72.8%,84.5%,77.1%,60.4%,84.7%,71.2%,83.5%,93.7%,72.9%
COc1cc(-c2csc(NC(=O)Nc3ccc(Cl)c(C(F)(F)F)c3)n2)cc(OC)c1OC,0.909% (active),-7.41% (active),4.2% (active),18.4%,-1.69% (active),2.04% (active),25.2%,-19% (active),16.8%,-8.03% (active)
c1ccc2c(c1)Cc1ccccc1N2CCN1CCCCC1,94.1%,87.2%,91.2%,96.6%,95.2%,88.8%,83.5%,108%,113%,88.5%
CN(C)c1ccc(/C=N/NC(=O)c2ccccc2Nc2cccc(C(F)(F)F)c2)cc1,85%,76.8%,99.6%,88.4%,76.1%,100%,69.1%,87.7%,83.5%,93%
CCN(CC)CCOc1cccc2c1C(=O)c1cccc(OCCN(CC)CC)c1C2=O,10.3%,11%,25.7%,55.5%,45.9%,33.8%,33.9%,47%,78.9%,86.5%
